Source: PubChem BioAssay (NCI)
This is part of a sample that, as a whole, favours compounds with a hit. Of some 79,000 tested, about 15% had one in any assay. Calls of active or inactive are those of the source. No stated cut-off is given here; in the data, active means growth inhibition above about 70%; inactive means the rest.

Experiments:
[1] = NCI Yeast Anticancer Drug Screen. Data for the rad50 strain (AID 155);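 further: 0% = growth of vehicle-only cultures of the same strain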; settings: S. cerevisiae rad50 strain growth inhibition; at 50.0 µM; stronger effect = higher value
How it was run: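 Genetically altered yeast (DNA repair pathway); compound treatment; growth inhibition vs vehicle ctrl.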

[2] = NCI Yeast Anticancer Drug Screen. Data for the mec2-1 strain (AID 157); settings: S. cerevisiae mec2-1 strain, at 50.0 µM, stronger effect = higher value
How it was run: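 Vehicle-treated cultures served as reference for growth inhibition of compound-exposed mec2-1 yeast.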

[3] = NCI Yeast Anticancer Drug Screen. Data for the sgs1 mgt1 strain (AID 161);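 further: 0% = growth of cultures given vehicle only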; settings: S. cerevisiae sgs1 mgt1 strain, at 50.0 µM, stronger effect = higher value
How it was run: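 Mutant yeast exposed to compound; growth scored against vehicle-only wells.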

[4] = NCI Yeast Anticancer Drug Screen. Data for the cln2 rad14 strain (AID 165);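 further: 0% = growth equal to vehicle treated cultures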; settings: S. cerevisiae cln2 rad14 strain, at 50.0 µM, stronger effect = higher value
How it was run: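 Each compound was tested on cln2 rad14 yeast. Inhibition of growth was calculated against vehicle-exposed controls.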

[5] = NCI Yeast Anticancer Drug Screen. Data for the bub3 strain (AID 167); settings: S. cerevisiae bub3 mutant strain, at 50.0 µM, stronger effect = higher value
How it was run: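 Yeast carrying a defined mutation is treated with each compound, and growth is compared with that of vehicle-exposed cells to give inhibition.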

[6] = NCI Yeast Anticancer Drug Screen. Data for the mlh1 rad18 strain (AID 175); settings: S. cerevisiae mlh1 rad18 strain growth inhibition; at 50.0 µM; stronger effect = higher value
How it was run: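 Vehicle-treated cultures served as the reference for growth inhibition in a yeast strain carrying DNA damage repair alterations exposed to each compound.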

Measured: growth inhibition

COc1ccc(C(=O)C(C(=O)CCC(=O)Nc2cccc(Cl)c2)c2ccc(OC)cc2)cc1 (centres undefined)
inactive: [1] -25.1% | [2] -9.4% | [3] -20.2% | [4] -4.9% | [5] 0.5% | [6] -0.15%

O=C1NC2(CCCC2)C(=O)NC12CCCC2
inactive: [1] -21.1% | [2] -22.1% | [3] -1.45% | [4] -13.2% | [5] -26.2% | [6] 1.35%

c1ccc(CN2CCCCC2)nc1
inactive: [1] -12.9% | [2] -20.7% | [3] -11.1% | [4] 10.6% | [5] -10.2% | [6] -10.2%

Nc1nc(N)c(N=Nc2ccc(Cl)cc2)c(=O)[nH]1
inactive: [1] 19.9% | [2] -20.6% | [3] -26.1% | [4] 23.1% | [5] 5.35% | [6] 13.7%

CCCCNc1nc(C#N)c(N)s1
inactive: [1] 3.6% | [2] -3.35% | [3] -12.7% | [4] 11.3% | [5] 11.7% | [6] 8.55%

Cc1cc(C)cc(C(=O)NCc2ccc[n+]([O-])c2)c1
inactive: [1] -10.3% | [2] -5.6% | [3] -6.35% | [4] -11.9% | [5] 0.4% | [6] 17.6%

Cc1nc2c(o1)C(=O)c1ccccc1C2=Nc1ccc(N2CCOCC2)cc1
inactive: [2] 29.7% | [3] 13.2% | [4] -1.15% | [5] 11.9% | [6] 39.1%
active: [1] 78.9%

CCOCN1COCN(C)C1=O
inactive: [1] 8.1% | [2] -6.55% | [3] -6.45% | [4] 13.3% | [5] 20.1% | [6] 3.95%

Cc1cc(C)c(C(=O)c2cccc(Cl)c2)c(C)c1
inactive: [1] -13% | [2] 4.7% | [3] 5.55% | [4] -56.9% | [5] 34.4% | [6] 22%
